# A selection follows.
# PostGolgi ctrl: growth of the yeast control strain, post-Golgi counter-screen | inhibition, % at 10 µM | 98,000 tested, 5% active | efflux-deficient yeast background strain, growth absorbance A615, 16 h
# CYP2C19 activ: cytochrome P450 2C19 (human) activation. recombinant CYP2C19, luciferin-H EGE luminescence; active compounds read high; 0 = fully inhibited enzyme, 1 = untreated enzyme. activation factor at 5 µM. 96,000 tested, under 10 active. AID 1025;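 active means activation factor of at least 2 at 5 µM in the primary screen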;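 further: 0 = wells with 2.5 mM tranylcypromine and 1 = vehicle-only wells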
# CYP2C9 inhib: inhibitors of human CYP2C9 | CYP2C9 Supersomes, luciferin-H conversion, luminescence | AID 777 | inhibition, % at 5 µM | 96,000 tested, 20% active;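 active means blocking of liver enzyme CYP2C9 beyond about 50% at 5 µM, limit read from the data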
# Target sequence (P11712 whole entry, looked up): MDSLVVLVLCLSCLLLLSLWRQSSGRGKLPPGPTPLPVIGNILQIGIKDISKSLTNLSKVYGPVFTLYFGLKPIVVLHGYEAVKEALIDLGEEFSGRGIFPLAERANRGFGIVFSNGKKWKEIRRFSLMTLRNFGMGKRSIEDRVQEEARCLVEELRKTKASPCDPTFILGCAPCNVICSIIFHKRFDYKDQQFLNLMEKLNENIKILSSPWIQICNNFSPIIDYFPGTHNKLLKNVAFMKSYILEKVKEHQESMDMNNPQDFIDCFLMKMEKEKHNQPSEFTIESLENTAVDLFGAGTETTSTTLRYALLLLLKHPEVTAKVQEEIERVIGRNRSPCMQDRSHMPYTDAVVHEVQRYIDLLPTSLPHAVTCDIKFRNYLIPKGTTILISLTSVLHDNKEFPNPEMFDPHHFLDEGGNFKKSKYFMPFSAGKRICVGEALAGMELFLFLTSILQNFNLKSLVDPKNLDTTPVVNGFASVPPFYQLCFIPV
# CYP2C9 act: activators of human CYP2C9. activation factor at 5 µM. AID 1024. recombinant CYP2C9, luciferin-H conversion, luminescence; active compounds read high; factor 1 = untreated enzyme, 0 = blocked. 96,000 tested, 1.4% active. P11712;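 active means activation factor of 2 or more for CYP2C9 at a 5 µM dose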;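 further: 0 = sulfaphenazole-blocked wells and 1 = vehicle-only wells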
# CYP2C19 inhib: human CYP2C19 inhibition; P33261; CYP2C19 Supersomes, luciferin-H EGE luminescence, 30 min; inhibition, % at 5 µM; 96,000 tested, 21% active; AID 778;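 active means CYP2C19 inhibition above a set limit at 5 µM in the primary screen, cut at about 50% in these data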;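 further: plate controls were negative control wells for no effect and 2.5 mM tranylcypromine positive control for full effect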
# PostGolgi yeast: growth inhibition of a yeast mutant, post-Golgi transport screen. post-Golgi transport phenotypic cell assay. 98,000 tested, 0.9% active. inhibition, % at 10 µM. AID 739;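 further: yeast cells grown in 1536-well plates; yeast grown about 18 h at 30C before absorbance read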
# * marks the source's active call; other numbers are inactive results; nt = no result shown. Unless noted, no stated cut-off is given here; in the data, active means inhibition above about 30%; inactive means the rest.
SMILES,PostGolgi ctrl,CYP2C19 activ,CYP2C9 inhib,CYP2C9 act,CYP2C19 inhib,PostGolgi yeast
Cc1cc(C)n(-c2nc3c(c(=O)[nH]c(=O)n3C)n2CCc2ccccc2)n1,56*,0.8,2,1,25,-3
CN1CCN(S(=O)C23CC4CC(CC(C4)C2)C3)CC1 (stereo not given),16,nt,nt,nt,nt,17
C=CCn1c(SCC(=O)NCCOC)nc2scc(-c3ccco3)c2c1=O,3,0.2,83*,0.2,78*,11
CCCCCOC(=O)CSc1n[nH]c(=O)[nH]c1=O,-9,0.8,1,1,15,9
Cc1c(C(=O)N2CCCCC2)sc(NC(=O)C2CC2)c1C#N,18,0.5,56*,0.4,54*,-7
Cc1cc(C(=O)N/N=C/c2cccc([N+](=O)[O-])c2)c(C)o1,11,0.9,10,0.9,8,-6
N#CCSc1nnc(-c2ccccc2O)n1Cc1ccccc1,13,0.5,13,0.9,51*,-4
Cc1cccc(Cn2c(=O)n(-c3ccc(CC(=O)NCc4ccco4)cc3)c(=O)c3sccc32)c1,3,1.2,-2,1,-15,4
O=C1CC(c2ccccc2)CN1Cc1ccccc1 (stereo not given),4,0.1,19,0.8,93*,-3
NC(=O)C1CCN(c2ncnc3c2c(-c2ccccc2)cn3-c2ccccc2)CC1,13,0.9,10,0.9,8,5
CCOC(=O)c1cnn(-c2cc(Oc3cccc(C)c3)ncn2)c1N,6,1,21,0.8,-5,15
Cn1c(=O)n(Cc2ccc(Cl)cc2)c(=O)c2c1nc1n2CCN1Cc1ccco1,30,0.6,16,0.8,37,-3
O=C(NCC1CCCO1)c1cc(-c2ccncc2)nc2ccc(S(=O)(=O)N3CCOCC3)cc12 (stereo not given),9,0.3,70*,0.3,72*,-8
C=CCn1c(SCC(=O)c2ccc(Cl)s2)nc2ccccc2c1=O,17,0.7,35,0.6,27,-3
COC(=O)Cc1n[nH]c(=O)c2ccccc12,15,1,7,0.9,-4,0
Cc1ccc(C)c(CN2C(=O)C(C)Oc3ccc(C)cc32)c1 (stereo not given),15,0.6,9,0.9,43,-5
Cc1ccc(/C=C2\Sc3ccccc3C2=O)s1,6,0.1,75*,0.3,94*,9
CC(OC(=O)CCc1nc2ccccc2c(=O)[nH]1)C(=O)NCc1ccc2c(c1)OCO2 (stereo not given),-4,nt,nt,nt,nt,-3
COc1ccc(OC)c(CCNC(=O)Cn2sc3nc(C)cc(C)c3c2=O)c1,2,0.8,65*,0.4,22,-7
COc1cc(NC(=O)c2ccc(Cl)cc2)c(OC)cc1Cl,0,0.9,-13,1.1,9,24
O=C(NCc1cccs1)C(Cc1ccccc1)NS(=O)(=O)c1cccs1 (stereo not given),4,nt,nt,nt,nt,13
CC1(C)CC(=O)C2=C(C1)N(C1CCCCC1)C(=O)C2(O)C(F)(F)F (stereo not given),17,0.8,0,1,20,5
CCCc1cc(=O)[nH]c(SCC(=O)CSc2nc(CCC)cc(=O)[nH]2)n1,-6,0.9,70*,0.3,11,2
CCOC(=O)c1sc(NC(=O)CN(CC(C)C)CC(C)C)c(C(=O)OCC)c1C,-4,0.7,62*,0.4,35,4
Oc1ccc(Cl)cc1-c1cc(-c2ccco2)[nH]n1,46*,0.9,35,0.7,10,4
SMILES,PostGolgi ctrl,CYP2C19 activ,CYP2C9 inhib,CYP2C9 act,CYP2C19 inhib,PostGolgi yeast
O=C(NC1CCCC1)c1cccc(NC(=O)c2ccco2)c1,14,1,45,0.5,-1,-6
Cc1nn(C)c2ncc(C(=O)c3cc(F)ccc3O)cc12,9,0,68*,0.3,95*,1
CC(C)CCn1c(=O)c2ccccc2n2c(CN3C(=O)NC4(CCC(C)CC4)C3=O)nnc12 (stereo not given),1,1,13,0.9,0,6
CCC(C)(C)n1nnnc1C(c1cc2ccc(OC)cc2[nH]c1=O)N1CCc2ccccc21 (stereo not given),40*,0.5,98*,0,54*,-1
Cn1cc(S(=O)(=O)N2CCN(c3ccccc3)CC2)c(=O)n(C)c1=O,-4,0.6,27,0.7,41,-1
O=C(COc1ccc(F)cc1Br)N1CCc2ccccc21,1,0.8,-2,1,20,1
CC1(C)Cc2c(sc3nc(SCC(=O)N4CCOCC4)nc(N)c23)CO1,2,1,-6,1.1,3,6
CCOC(=O)Cc1csc(NC(=O)CC)n1,6,1,2,1,-2,-2
FC(F)(F)c1cccc(Oc2cc(C(F)(F)F)nc(-c3ccccn3)n2)c1,9,1,17,0.8,3,-7
CC(C)(C)n1ncc2c(=O)n(CC(=O)NCc3ccc(F)cc3)cnc21,-3,1.1,-18,1.2,-10,4
O=C(Nc1ccc(Cl)c(Cl)c1)c1ccncc1,3,0,54*,0.5,96*,-2
CC(C)c1nnc(NC(=O)CSc2nc3ccccc3s2)s1,5,1,43,0.6,-3,-9
COc1ccc(N(CC(=O)N/N=C/c2ccco2)S(=O)(=O)c2ccccc2)cc1,0,0.4,20,0.8,60*,8
CC(=O)NC12CC3CC(C1)CC(C(=O)Nc1nccs1)(C3)C2,4,0.2,56*,0.4,85*,-2
CS(=O)(=O)N(CC(=O)Nc1ccc2c(c1)OCO2)c1ccccc1,10,0.7,21,0.8,27,-3
O=S(=O)(c1ccc(F)cc1)N1CN(Cc2ccco2)c2nc3ccccc3nc21,18,0.2,60*,0.4,82*,-8
c1ccc(Cn2c(Sc3nnnn3-c3ccccc3)nnc2-c2ccccc2)cc1,3,0.8,28,0.7,18,-2
CCOC(=O)c1sc(NC(=O)CSc2nc3c(cc2C#N)CCCCC3)c(C#N)c1C,4,1.1,22,0.8,-12,-4
CCOC(=O)N1CCN(c2c(N3CCc4ccccc43)c(=O)c2=O)CC1,2,0.6,15,0.9,42,0
CN(CC(=O)NCC1CCCO1)S(=O)(=O)c1cc(Cl)ccc1Cl (stereo not given),7,0.4,-221,3.2*,64*,8
COc1nc(N(C)C)nc(N(OC)S(=O)(=O)c2ccccc2Cl)n1,28,0.1,72*,0.3,90*,-3
O=C(NCCc1ccncc1)Nc1ccc(Cl)cc1,4,0,96*,0,97*,-8
COC(=O)[C@@H](NC(=O)Nc1ccccc1F)C(C)C,8,0.8,-4,1,17,-13
Cc1ccc(-c2nn3c(C)nnc3c3ccccc23)cc1S(=O)(=O)NCCN1CCOCC1,11,1,7,0.9,-3,0
